Results: PubChem BioAssay AID488890 (Southern Research Specialized Biocontainment Screening …, 2010)
Out of some 320,000 compounds screened, about 1,300 (0.41%) were called active. Roughly 3% stayed inconclusive and do not appear here. The rule behind the calls is not given here. A selection follows. Results with a measured potency or affinity are listed apart.

assay: growth inhibition of non-replicating M. tuberculosis (AID 488890); conditions: Mycobacterium tuberculosis non-replicating, at 25 µM, stronger effect = higher value;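 note: plate controls were DMSO cells for no effect and high antibiotic wells for full effect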

SMILES	inhibition
N=c1c(S(=O)(=O)c2ccc(Cl)cc2)cc2c(=O)n3ccccc3nc2n1CCc1ccccc1	16.6%
Cc1ccc(C)c(OCCCN2CCCC2)c1	-3.13%
Brc1ccc(/C=N/Nc2nc3ccccc3o2)cc1	0.82%
Fc1ccccc1/C=N/Nc1nc2ccccc2o1	14.1%
Oc1ccc(/C=N/Nc2ncc(Br)cn2)c(O)c1	57.8%
Oc1ccc(Br)cc1/C=N/Nc1ncc(-c2ccccc2)cn1	1.56%
Clc1cc(Cl)cc(NC2=NCCS2)c1	5.95%
COc1ccc(S(=O)(=O)n2oc(=O)cc2-c2ccccc2)cc1OC	-6.84%
Cc1occc1C(=O)NC1CCCc2ccccc21 (centres undefined)	3.75%
Cc1ccc(NC(=O)COc2ncnc3sccc23)cc1S(=O)(=O)N(C)C	7.74%
Cc1c(C#N)c2ccccc2n1C	-15.1%
COc1ccc(N2CC(C(=O)OCC(=O)c3ccc(C)cc3)CC2=O)cc1 (centres undefined)	23.6%
NC(=O)C1CC(=O)N(c2ccc(OCc3ccccc3Cl)cc2)C1 (centres undefined)	58.3%
O=C(OCc1ccccc1Cl)C1CC(=O)N(Cc2ccco2)C1 (centres undefined)	12.3%
COc1cccc(COC(=O)C2CC(=O)N(Cc3ccc(C)cc3)C2)c1OC (centres undefined)	76.5%
O=C(O)C1CC(=O)N(c2ccc(OCc3ccccc3Cl)cc2)C1 (centres undefined)	31.4%
COC(=O)C1CC(=O)N(c2ccc(C)cc2)C1 (centres undefined)	24.5%
O=C1N(Cc2cccnc2)C[C@@H]2C[C@@H](c3cccc(OCc4ccccc4)c3)N3CCC[C@@]123	13.3%
O=C(C1CCCN(C2CC(=O)N(c3ccc(Cl)cc3)C2=O)C1)N1CCCC1 (centres undefined)	62.9%
COc1cc(/C=N/NC(=O)c2cc(C)oc2C)cc(OC)c1OC	5.12%
Cc1cc(C(=O)OC(C)C(=O)N2CCc3ccccc32)ccc1[N+](=O)[O-] (centres undefined)	-2.01%
C=CCc1ccc(OCCCCOc2ccc(C(=O)O)cc2)c(OC)c1	65.2%
CCOc1ccc(C(=O)OCC(=O)N(Cc2ccccc2)Cc2ccccc2)cc1OC	6.46%
CCN(C(=O)COn1nnc2ccc(S(=O)(=O)N(C)C)cc21)C1CCS(=O)(=O)C1 (centres undefined)	-12%
Cc1ccccc1OC1CCN(C(=O)C2CCC(=O)N(C3CCCC3)C2)CC1 (centres undefined)	-4.05%
COc1ccnc2c1c(=O)n(Cc1ccc(Cl)cc1Cl)c(=O)n2C	7.37%
COc1ccc(OC)c(S(=O)(=O)NCC(=O)O)c1	-1.93%

SMILES	inhibition
C[C@H](CO)N1C[C@H](C)[C@@H](CN(C)S(C)(=O)=O)Oc2ccc(NC(=O)C3CCCCC3)cc2C1=O	-13.1%
O=c1cc(-c2ccc(O)cc2)oc2cc(O)cc(O)c12	20.1%
O=c1cc(-c2ccccc2)oc2cc(O)cc(O)c12	9.39%
CCOC(=O)c1ccc(NC(C)=O)c([N+](=O)[O-])c1	-2.26%
CCOC(=O)c1ccc([N+](=O)[O-])cc1NC(C)=O	-5.06%
Cc1cc(S(=O)(=O)NCCCn2ccnc2)c(C)cc1Cl	21.8%
Cc1ccc(NC(=O)C2C3C=CC4(O3)C2C(=O)N(CCN2CCOCC2)C4C(=O)NC2CCCCC2)cc1C (centres undefined)	4.86%
COc1ccc(Cl)cc1S(=O)(=O)NC(C)C(=O)NCc1cccnc1 (centres undefined)	0.53%
CNc1c(C(=O)O)ccc2c1C(=O)c1ccccc1C2=O	-14.2%
COc1ccc2c(c1O)C(=O)c1ccccc1C2=O	-8.36%
CCc1ccccc1NS(=O)(=O)c1cc(C)ccc1OC	16.3%
CCOc1ccc2nc(NCCCO)[nH]c2c1	2.84%
O=C(O)c1cccc(S(=O)(=O)Nc2cc(Cl)ccc2Cl)c1	13.1%
COc1ccc(NC(=O)C2CCN(S(=O)(=O)c3ccc(Br)s3)CC2)cc1OC	-2.33%
Cc1ccc(C2C(C#N)=C(N)Oc3n[nH]c(C)c32)cc1 (centres undefined)	-4.34%
CCCc1[nH]nc2c1C(c1cccc(OC(=O)c3ccco3)c1)C(C#N)=C(N)O2 (centres undefined)	17.8%
Cc1[nH]nc2c1C(c1ccc(Cl)cc1)C(C#N)=C(N)O2 (centres undefined)	-2.67%
Cc1[nH]nc2c1C(c1ccc(-c3ccccc3C#N)o1)C(C#N)=C(N)O2 (centres undefined)	49.7%
COc1ccc(Br)cc1CNc1ccc(N2CCOCC2)cc1	24%
CCCCN(C(=O)C1CC(=O)N(c2ccc3c(c2)OCCO3)C1)c1c(N)n(CCCC)c(=O)[nH]c1=O (centres undefined)	0.16%
Cc1ccccc1NC(=O)c1nn(C)c2c1CS(=O)(=O)c1ccccc1-2	-16.9%
O=C(O)C1CC(O)CN1S(=O)(=O)c1ccc2ccccc2c1 (centres undefined)	8.45%
O=C(Oc1cccnc1)c1ccc(Cl)cc1	8.07%
O=C(Oc1cccnc1)c1cccc(Cl)c1	51.8%
CCOC(=O)C1CCCc2c1[nH]c1c(C(=O)O)cccc21 (centres undefined)	67.3%
CCOC(=O)c1ccc2[nH]c3c(c2c1)CCCC3C(=O)OCC (centres undefined)	64.3%
CCOC(=O)c1c(C)nc2ccc(C)cn12	37%

SMILES	inhibition
CCOC(=O)c1c(C)nc2ccccn12	6.28%
CC1Cc2cc(/C=C3/SC(=S)N(C)C3=O)ccc2O1 (centres undefined)	5.53%
CC1Cc2cc(/C=C3/SC(N4CCC(C(N)=O)CC4)=NC3=O)ccc2O1 (centres undefined)	21.7%
COC(=O)c1ccc(C23CC4(C2)[C@H](CN(C)[C@@H]4c2ccccc2)C3c2ccccc2)cc1 (some centres undefined)	-17.5%
Cc1ccc(N2CC(=O)Nc3c(sc4nc(C)cc(C)c34)C2=O)cc1	7.84%
O=C(CNC(=O)c1ccc(Cl)cc1)Nc1ccc(S(=O)(=O)Nc2ncccn2)cc1	19.6%
Cc1ccnc(NC(=O)CN(C)S(=O)(=O)c2cccc3nsnc23)c1	4.38%
Cc1nc2ccccc2c(=O)n1N(c1ccccc1)c1ccccc1	40%
O=C1C=CC(=O)N1Cc1ccccc1	33.7%
O=C(Nc1cccc(F)c1)C1CCCN1C(=O)OCc1ccccc1 (centres undefined)	-8.2%
COc1ccc(-c2cc(C(=O)NC(C)C)no2)cc1	2.59%
COc1ccc(-c2cc(C(=O)O)no2)cc1	9.82%
Brc1ccc2nc3c(n2c1)CCCC3	40.8%
CC(C)(C)S(=O)(=O)c1ccc2nc3c(n2c1)CCCC3	12.6%
CN(c1ccccc1C(=O)O)S(C)(=O)=O	-5.19%
CC1(c2ccccc2Cl)NC(=O)N(CC(=O)N2CCN(S(=O)(=O)c3ccccc3)CC2)C1=O (centres undefined)	-5.46%
O=C(CNC(=O)c1ccco1)N/N=C/c1ccccc1[N+](=O)[O-]	-2.46%
CC(=O)Nc1nc(-c2cccs2)cs1	18.4%
O=C(Nc1ccc(N2CCN(C(=O)c3cccs3)CC2)cc1)c1ccco1	-3.51%
O=C(Nc1nc(-c2cccs2)cs1)c1ccco1	25.2%
CC(C)C(=O)N1CCN(c2ccc(NC(=O)c3ccc(Br)o3)cc2)CC1	8.34%
O=C(Nc1nc2c(F)cccc2s1)c1ccc([N+](=O)[O-])o1	65.5%
Cc1ccccc1C(=O)N1CCN(c2ccc(NC(=O)c3ccc([N+](=O)[O-])o3)cc2)CC1	78.2%
O=C(Nc1ccc(N2CCN(C(=O)c3cccs3)CC2)cc1)c1ccc(Br)o1	67.5%
O=C(Nc1nc2ccccc2s1)c1ccc([N+](=O)[O-])o1	64.8%
